Only some compounds are listed: those with a hit (about 6.7% of all), similar ones and a draw of the others.
C diff growth – C. difficile growth inhibition; 86,000 compounds, 0.25% hits; Clostridium difficile clinical isolate growth, OD600, 24 h; hits give low values; AID 1259249; growth activity, negative = inhibition, % at 16 µg/mL (by protocol);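 active means mean growth activity at or below -80% and every replicate also at or below -80%; inconclusive means mean at or below -80% but some replicate above -80%; inactive means mean growth activity above -80%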;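 further: 0% = DMSO wells and -100% = levofloxacin 16 µg/mL wells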
Pf Dd2 growth – blocks growth of Plasmodium falciparum Dd2 parasites; P. falciparum Dd2 growth, SYBR Green, 72 h; hits give low values; activity change, % at 10 µM; 94,000 compounds, 2.3% hits; AID 1159554; in the data active means activity change below about -80%; inconclusive means no clear call, values can overlap the other calls
T cruzi growth-1 – inhibitors of T. cruzi proliferation. AID 624255. T. cruzi beta-gal in NIH3T3, GalScreen luminescence, 90 h. inhibition, % at 8.34 µM. 77,000 compounds, 5.9% hits;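 active means mean inhibition above about 93%, with at least 55% of replicates each passing it, limit read from the data, passing the limit was not always enough; inconclusive means only one of those two conditions holds; inactive means neither condition holds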
T cruzi growth-2 – inhibitors of T. cruzi proliferation; shares compounds with T cruzi growth-1; T. cruzi beta-gal in NIH3T3, GalScreen luminescence, 90 h; inhibition, % at 8.35 µM; 5,600 compounds, 72% hits;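 active means mean replicate inhibition above about 95% and at least 55% of replicates individually reaching it, limit read from the data; inconclusive means only one of the two criteria is met; inactive means neither criterion is met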
T cruzi growth-3 – inhibitors of T. cruzi proliferation; shares compounds with T cruzi growth-1; T. cruzi beta-gal in NIH3T3, GalScreen luminescence, 90 h; inhibition, % at 2.09 µM; 5,600 compounds, 21% hits; AID 651740;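 active means mean inhibition above about 95%, with at least 55% of replicates also reaching it, limit read from the data; inconclusive means meets just one of the two conditions; inactive means meets neither condition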;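 further: plate controls were neutral control median for no effect and positive control median for full effect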
NIH3T3 tox – cytotoxicity in mouse NIH/3T3 fibroblasts; shares compounds with T cruzi growth-1; NIH/3T3 viability, CellTiter-Glo ATP luminescence, 90 h; cytotoxicity (signal decrease), % at 8.35 µM; 5,600 compounds, 14% hits; AID 651742;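 active means mean signal decrease across replicates above about 35% based on untreated-well scatter, with enough replicates individually passing, limit read from the data; inconclusive means no rule stated though some were filed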;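 further: 0% = median of neutral control wells and 100% = median of positive control wells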
NIH3T3 tox 2 – NIH/3T3 (mouse) viability loss. AID 651744. NIH/3T3 viability, CellTiter-Glo ATP luminescence, 90 h. inhibition, % at 24.9 µM. 5,600 compounds, 56% hits. shares compounds with T cruzi growth-1;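 active means mean loss of cell viability signal at or above a set limit, and enough replicates individually reaching it; inconclusive means meets only the mean limit or only the replicate share; inactive means meets neither condition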;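 further: 0% = median of neutral control wells and 100% = median of positive control wells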
Numbers without * were called inactive; ? = inconclusive; / = not tested or not shown.

SMILES	C diff growth	Pf Dd2 growth	T cruzi growth-1	T cruzi growth-2	T cruzi growth-3	NIH3T3 tox	NIH3T3 tox 2
C[C@@H](O)C#Cc1ccc([C@H]2[C@@H](CO)N3CCCCN(C(=O)c4cccc(F)c4)C[C@@H]23)cc1	-1.6	35.3	99.7*	87.7	60.3	2.1	22.1
C[C@@H]1CN([C@H](C)CO)C(=O)c2cc(N(C)C)ccc2O[C@@H](C)CCCCO[C@H]1CN(C)S(=O)(=O)c1ccccc1	-4.4	-48.0	64.9	/	/	/	/
C[C@H](CO)N1C[C@H](C)[C@@H](CN(C)S(=O)(=O)c2cccs2)Oc2c(NC(=O)Nc3ccc(C(F)(F)F)cc3)cccc2C1=O	-5.0	-26.5	103.6*	82.4	19.8	10.7	57.3*
C[C@H](O)C#Cc1ccc2c(c1)O[C@@H](CN(C)Cc1ccncc1)[C@H](C)CN([C@@H](C)CO)S2(=O)=O	2.1	-40.6	110.5*	98.4*	72.6	32.1	50.3*
CCC(=O)NC[C@H]1[C@H](c2ccc(C3=CCCC3)cc2)[C@@H](CO)N1C(C)=O	4.7	-6.1	76.4	/	/	/	/
C[C@H]1CN([C@@H](C)CO)C(=O)c2cc(Br)cnc2O[C@H]1CN(C)C(=O)NC1CCCC1	1.8	17.3	/	/	/	/	/
Cc1ccc(S(=O)(=O)N(C)C[C@H]2Oc3ccc(NS(=O)(=O)c4ccc(F)cc4)cc3C(=O)N([C@H](C)CO)C[C@@H]2C)cc1	-13.0	-62.0	27.8	/	/	/	/
Cc1noc(C)c1NC(=O)Nc1ccc2c(c1)CC(=O)N([C@@H](C)CO)C[C@@H](C)[C@@H](CN(C)CC1CC1)O2	-4.6	-6.1	-21.1	/	/	/	/
C[C@H](CO)N1C[C@H](C)[C@H](CN(C)Cc2ccccn2)Oc2cc(C#C[C@@H](C)O)ccc2S1(=O)=O	8.2	19.9	-10.2	/	/	/	/
CCS(=O)(=O)N1CCCCN2[C@H](CO)[C@H](c3ccc(C#Cc4ccccc4OC)cc3)[C@@H]2C1	-2.0	-77.3	112.0*	105.9*	73.8	42.0*	51.2*
C[C@H](CO)N1C[C@H](C)[C@@H](CN(C)S(=O)(=O)c2ccccc2)Oc2ccc(NC(=O)C3CC3)cc2CC1=O	-1.6	-2.6	57.0	/	/	/	/
C[C@@H]1CN([C@@H](C)CO)C(=O)c2cc(NS(=O)(=O)c3ccc(Cl)cc3)ccc2O[C@@H](C)CCCCO[C@H]1CN(C)S(=O)(=O)c1ccc(F)cc1	1.9	-59.1	104.9*	103.6*	50.4	-2.9	0.7
C[C@H]1CN([C@@H](C)CO)C(=O)c2cccc(NC(=O)Nc3ccc4c(c3)OCO4)c2O[C@@H]1CN(C)C(=O)Nc1ccc2c(c1)OCO2	-7.2	19.3	8.6	/	/	/	/
C[C@@H]1CCCCO[C@@H](CN(C)Cc2ccncc2)[C@H](C)CN([C@H](C)CO)C(=O)c2cc(NS(=O)(=O)c3ccc(Cl)cc3)ccc2O1	-11.9	6.3	?	95.5*	55.2	-7.4	-7.4
O=C(C[C@@H]1C[C@H]2c3cc(NC(=O)C4CCOCC4)ccc3O[C@H]2[C@H](CO)O1)NCc1ccccn1	0.5	3.0	83.8	/	/	/	/
N#C[C@H]1[C@@H](c2ccccc2-c2ccccc2F)[C@H](CO)N1C(=O)c1cccc(F)c1	3.2	16.2	/	/	/	/	/
O=C(C[C@@H]1C[C@H]2c3cc(NC(=O)NC4CCCC4)ccc3O[C@H]2[C@@H](CO)O1)NCc1ccc(Cl)cc1	-2.6	3.6	35.8	/	/	/	/
Cc1cccc(S(=O)(=O)N2CC[C@@H]3[C@H](CO)Nc4ccc(-c5ccccc5F)cc4[C@@H]32)c1	4.3	4.6	-8.0	/	/	/	/
Cc1noc(C)c1S(=O)(=O)Nc1ccc2c(c1)C(=O)N([C@H](C)CO)C[C@@H](C)[C@@H](CN(C)Cc1ccc(C(F)(F)F)cc1)OCCCC[C@H](C)O2	/	-40.8	87.4	/	/	/	/
C[C@H](CO)N1C[C@H](C)[C@@H](CN(C)S(=O)(=O)c2ccc(Cl)cc2)OCCCC[C@H](C)Oc2ccc(NS(=O)(=O)c3ccc(F)cc3)cc2C1=O	5.0	-58.9	98.2	/	/	/	/
C[C@@H]1CN([C@@H](C)CO)C(=O)c2cccc(NS(=O)(=O)c3ccccc3)c2O[C@H]1CN(C)Cc1ccc(C(F)(F)F)cc1	8.2	-60.1	28.5	/	/	/	/
C[C@@H]1CCCCO[C@H](CN(C)Cc2ccccc2)[C@@H](C)CN([C@H](C)CO)C(=O)c2cc(NC(=O)c3ccccc3)ccc2O1	2.4	7.8	24.6	/	/	/	/
C[C@@H]1CN([C@@H](C)CO)S(=O)(=O)c2ccc(-c3ccc(F)cc3)cc2O[C@H]1CN(C)C(=O)Nc1ccc(F)cc1	/	-20.4	?	93.1	6.7	23.9	55.7*

Bioassay records deposited in PubChem by Broad Institute.
